# From PubChem BioAssay AID2534 (National Center for Advancing Translational Sciences (NCATS), 2010)
# Inconclusive results are not listed. Values without a mark were called inactive. Calls of active or inactive are those of the source. Calls follow the shape of the dose curve; as a rule, active = well fitted curve in the direction sought with a large enough effect; inconclusive = small, poorly fitted or top-dose-only effect, or effect the other way, or another doubt; inactive = no such curve, though single readings can be large or run the other way.
# Target: Pyruvate kinase PKLR (Homo sapiens) (UniProt P30613)
# Sequence (P30613 whole entry, looked up): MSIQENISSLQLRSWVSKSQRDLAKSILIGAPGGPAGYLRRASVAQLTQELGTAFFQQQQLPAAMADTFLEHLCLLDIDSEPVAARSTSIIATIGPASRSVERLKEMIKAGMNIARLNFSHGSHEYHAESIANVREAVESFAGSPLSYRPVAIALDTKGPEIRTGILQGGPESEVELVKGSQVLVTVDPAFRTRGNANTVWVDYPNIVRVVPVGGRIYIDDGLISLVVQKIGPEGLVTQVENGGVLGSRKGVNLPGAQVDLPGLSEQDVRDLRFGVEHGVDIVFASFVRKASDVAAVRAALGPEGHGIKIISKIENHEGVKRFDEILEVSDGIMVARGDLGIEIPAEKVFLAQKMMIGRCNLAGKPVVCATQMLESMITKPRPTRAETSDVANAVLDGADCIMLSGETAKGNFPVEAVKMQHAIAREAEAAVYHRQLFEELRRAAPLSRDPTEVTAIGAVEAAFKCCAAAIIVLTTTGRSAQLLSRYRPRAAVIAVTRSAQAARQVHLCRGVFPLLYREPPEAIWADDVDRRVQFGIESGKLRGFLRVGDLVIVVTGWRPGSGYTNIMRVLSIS
# Assay: Secondary Concentration-Response Assay for Activators of Human Reticulocyte Pyruvate Kinase: for Probe SAR
# Details: purified hPK-R, ATP production, Kinase-Glo luminescence; series mostly up to 57.5 µM; activity change, negative = inhibition: at the top concentration
# Description: NIH Chemical Genomics Center [NCGC]
# Wael M. Rabeh, Lyudmila Nedyalkova and Hee-Wan Park [Structural Genomics Consortium, 100 College St. Toronto, Ontario, Canada]
# Human pyruvate kinase reticulocyte (hPK-R) enzyme was supplied as a highly purified (>95% pure) preparation from Structural Genomics Consortium in Toronto (Ontario, Canada) and assayed for its ability to generate ATP from ADP using phosphoenolpyruvate (PEP) as a substrate. ATP generation was detected in a coupled reaction by luciferase-mediated luminescence, an ATP-dependent process. Pyruvate kinase substrates, PEP and ADP, were present in the assay at Km and approximately 10-fold below Km respectively. The enzyme was assayed at an intermediate level of activity to screen for both inhibitors and activators.
# NCGC Assay Protocol Summary for R-isoform
# Three uL of substrate mix (at r.t.) in assay buffer (50 mM Imidazole pH7.2, 50 mM KCl, 7 mM MgCl2, 0.01% Tween 20, 0.05% BSA) was dispensed into white solid bottom 1,536 well microtiter plates so that the final concentrations of substrates in the assay were 0.1 mM ADP and 0.5 mM PEP. 23 nL of compound were delivered by a pin tool and 1 uL of enzyme mix (final concentration of 0.1 nM) in assay buffer (4 degree Celsius) was added. Plates were incubated at room temperature for 1 hour. Two uL of detection mix (Kinase-Glo, Promega; at 4 degree Celsius protected from light) was added and luminescence read by a ViewLux (Perkin Elmer) at 1 second exposure/plate. Data were normalized to the uninhibited (row 31). Additionally, a no enzyme and 5-fold enzyme control was dispensed in row 32, split equally between the two conditions.
Compound,"activity change, negative = inhibition",outcome
O=C1c2ccccc2C(=O)N1c1ccncc1,4.7%,–
O=C1c2ccccc2C(=O)N1c1cccc2cnccc12,4.76%,–
CC(C)Nc1cccc(S(=O)(=O)N2CCCN(S(=O)(=O)c3ccc4c(c3)OCCO4)CC2)c1,15.9%,–
O=C1c2ccccc2C(=O)N1c1cnc2ccccc2c1,10.5%,–
Cc1ccc(NS(=O)(=O)c2ccc3c(c2)CCC(=O)N3)cc1F,1.93%,–
O=C1CCc2cc(S(=O)(=O)Nc3ccc(F)cc3)ccc2N1,0.814%,–
Cc1ccc(C)c(SC2=NS(=O)(=O)c3cc(C(=O)NCc4ccccc4)ccc32)c1,-68.1%,–
O=C1c2ccccc2C(=O)N1c1nccs1,8.19%,–
COc1ccc(NS(=O)(=O)c2ccc3c(c2)CCC(=O)N3)cc1,15.1%,–
O=C1CCc2cc(S(=O)(=O)Nc3ccc4ccccc4c3)ccc2N1,3.45%,–
O=C1c2ccccc2C(=O)N1c1cc(=O)c2ccccc2[nH]1,2.34%,–
O=C1CCc2cc(S(=O)(=O)Nc3ccccc3F)ccc2N1,-5.2%,–
CNc1cccc(S(=O)(=O)N2CCCN(S(=O)(=O)c3ccc4c(c3)OCCO4)CC2)c1,22.1%,–
O=C1CCc2cc(S(=O)(=O)Nc3cccnc3)ccc2N1,1.36%,–
Cc1ccc(N2C(=O)c3ccccc3C2=O)c(C)c1,3.05%,–
O=C1CCc2cc(S(=O)(=O)Nc3ccc(Cl)c(Cl)c3)c(F)cc2N1,2.57%,–
Cc1cc2c(s1)c1cnn(Cc3ccccc3F)c(=O)c1n2C,–,inactive
O=C1CCc2cc(S(=O)(=O)Nc3cccc(Cl)c3)ccc2N1,8.82%,–
Cc1c(Cl)cccc1NS(=O)(=O)c1cc2c(cc1F)NC(=O)CC2,-6.02%,–
O=C1c2ccccc2C(=O)N1c1cccc2ccncc12,11.9%,–

Compound,"activity change, negative = inhibition",outcome
O=C1CCc2cc(S(=O)(=O)Nc3cccc(Oc4ccccc4)c3)ccc2N1,1.08%,–
O=C1CCc2cc(S(=O)(=O)NCc3ccccc3)ccc2N1,8.42%,–
O=C1c2ccccc2C(=O)N1C1CCCCC1,3.22%,–
O=C1CCc2cc(S(=O)(=O)Nc3cccc(Br)c3)ccc2N1,-3.86%,–
O=C1CCc2cc(S(=O)(=O)Nc3cccc(C(F)(F)F)c3)ccc2N1,1.1%,–
O=C1CCc2cc(S(=O)(=O)Nc3ccc(-c4ccccc4)cc3)ccc2N1,9.89%,–
Cc1cccc(NS(=O)(=O)c2ccc3c(c2)CCC(=O)N3)c1,10.5%,–
CN(C)c1cccc(S(=O)(=O)N2CCCN(S(=O)(=O)c3ccc4c(c3)OCCO4)CC2)c1,18.2%,–
Nc1cccc(S(=O)(=O)N2CCCN(S(=O)(=O)c3ccc4c(c3)OCCO4)CC2)c1,20.9%,–
Cc1ccc(C)c(OC2=NS(=O)(=O)c3ccccc32)c1,-0.194%,–
O=C1c2ccccc2C(=O)N1c1cccc2cccnc12,5.04%,–
Cc1ccc(NS(=O)(=O)c2ccc3c(c2)n(C)c(=O)n3C)cc1C,12.9%,–
O=C1CCc2cc(S(=O)(=O)Nc3ccccn3)ccc2N1,7.53%,–
O=S(=O)(c1ccc2c(c1)OCCO2)N1CCN(S(=O)(=O)c2c(F)cccc2F)CC1,–,inactive
O=C1CCc2cc([S+](=O)([O-])NC3CCOCC3)ccc2N1,-3.67%,–
Cc1c(Cl)cccc1NS(=O)(=O)c1cc2c(cc1Cl)CCC(=O)N2,1.15%,–
Cc1cc(N2C(=O)c3ccccc3C2=O)n[nH]1,-9.57%,–
COc1ccccc1NS(=O)(=O)c1ccc2c(c1)CCC(=O)N2,3.88%,–
O=C1c2ccccc2C(=O)N1c1cccc(Cl)c1,3.13%,–
O=C1CCc2cc(S(=O)(=O)Nc3cccc(B(O)O)c3)ccc2N1,-0.773%,–
